# Compound activity (PubChem)
# CYP2C19 act: human CYP2C19 activators, primary screen, biochemical, luminescence; activation factor at 5 µM; recombinant CYP2C19, luciferin-H EGE luminescence; hits give high values; 0 = fully inhibited enzyme, 1 = untreated enzyme; Cytochrome P450 2C19 (Homo sapiens), P33261; 96,000 tested, under 10 active;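 active = activation factor of at least 2 at 5 µM in the primary screen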;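 note: 0 = wells with 2.5 mM tranylcypromine and 1 = vehicle-only wells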
# CYP2C9 activ: human CYP2C9 activators, primary screen, biochemical, luminescence | Cytochrome P450 2C9 (Homo sapiens), P11712 | recombinant CYP2C9, luciferin-H conversion; hits give high values; factor 1 = untreated enzyme, 0 = blocked | activation factor at 5 µM | hit rate 1.4% among 96,000 | AID 1024, 2008;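 active = activation factor of 2 or more for CYP2C9 at a 5 µM dose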;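 note: 0 = sulfaphenazole-blocked wells and 1 = vehicle-only wells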
# Target sequence (P11712 whole entry, looked up): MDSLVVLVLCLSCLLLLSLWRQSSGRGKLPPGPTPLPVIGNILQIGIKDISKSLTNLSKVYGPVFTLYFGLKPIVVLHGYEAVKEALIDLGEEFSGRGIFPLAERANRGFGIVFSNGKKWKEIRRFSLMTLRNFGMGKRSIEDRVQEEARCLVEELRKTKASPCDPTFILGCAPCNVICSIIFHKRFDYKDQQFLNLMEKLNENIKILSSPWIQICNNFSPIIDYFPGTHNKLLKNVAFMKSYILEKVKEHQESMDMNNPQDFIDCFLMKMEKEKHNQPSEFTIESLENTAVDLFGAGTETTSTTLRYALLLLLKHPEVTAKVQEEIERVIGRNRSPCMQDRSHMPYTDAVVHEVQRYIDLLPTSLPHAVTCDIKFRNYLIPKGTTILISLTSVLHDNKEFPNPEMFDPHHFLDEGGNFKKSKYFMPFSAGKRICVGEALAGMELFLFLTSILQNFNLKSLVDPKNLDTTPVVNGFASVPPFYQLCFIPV
# MRP resist rev: reversal of MRP1-mediated doxorubicin resistance, primary screen, H69AR cells, doxorubicin co-treatment | H69AR cells + 2 uM doxorubicin, CellTiter-Glo, 72 h | AID 602, 2007 | hit rate 0.04% among 85,000 | differential viability (reversal), % at 10 µM;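 active = viability drop by adding the cancer drug above about 55%, with treated viability meeting a 40% cutoff, limit read from the data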;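 note: viability without doxorubicin minus viability with 2 µM doxorubicin for each compound; larger differential means the compound sensitizes cells more to doxorubicin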
# CYP2C19 inh: blockers of cytochrome P450 2C19 activity – biochemical, luminescence, ADME assay, primary screen | CYP2C19 Supersomes, luciferin-H EGE luminescence, 30 min | inhibition, % at 5 µM | hit rate 21% among 96,000;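 active = CYP2C19 inhibition above a set limit at 5 µM in the primary screen, cut at about 50% in these data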;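 note: plate controls were negative control wells for no effect and 2.5 mM tranylcypromine positive control for full effect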
# MRP1 act: H69AR viability gain despite doxorubicin, primary screen, MRP-1 activator project, H69AR cells, CellTiter-Glo | hit rate 0.61% among 140,000 | AID 799, 2007 | viability rescue | viability increase, % at 10 µM;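 active = viability gain under doxorubicin at or above a set limit, the compound median plus 3 SD, cut at about 4.7% in these data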;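 note: MRP-1 overexpressing cells given doxorubicin 25 µM after compound pretreatment; 18-22 h compound pretreatment then 72 h with doxorubicin before readout; 0% = doxorubicin-only wells and 100% = vehicle-treated cells without doxorubicin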
# CYP2C9 inh: blockers of cytochrome P450 2C9 activity – biochemical, luminescence, ADME assay, primary screen; CYP2C9 Supersomes, luciferin-H conversion; P11712; hit rate 20% among 96,000; AID 777, 2007; inhibition, % at 5 µM;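 active = blocking of liver enzyme CYP2C9 beyond about 50% at 5 µM, limit read from the data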
# * = called active by the depositor; x = no result given. This is a sample that favours compounds with a hit; in the whole collection about 21% have one here.
SMILES,CYP2C19 act,CYP2C9 activ,MRP resist rev,CYP2C19 inh,MRP1 act,CYP2C9 inh
C=CCn1c(SCc2c(F)cccc2Cl)nnc1-c1ccco1,0,1.2,x,96*,-2,-23
CCC(OC(=O)c1cccs1)C(=O)NCc1ccc2c(c1)OCO2 (stereo unspecified),0.3,0.2,x,69*,-1,79*
N#C/C(=C\c1ccc(Cl)cc1)c1n[nH]c(Cn2cncn2)n1,0.7,0.3,7,30,0,68*
COc1ccc(C(=O)Nn2c(SCC(=O)NC3CCCCC3)nc3ccccc3c2=O)cc1,0.9,0.7,2,14,0,31
CCOC(=O)c1sc(NC(=O)CSc2nc(-c3ccco3)cc(C(F)(F)F)n2)c(C(=O)OC)c1C,0.5,0.3,x,46,-2,72*
Cc1cccc(C)c1NS(=O)(=O)c1ccc(F)cc1,0,0.3,2,99*,-1,75*
Cc1ccc(NC(=S)NNC(=O)CSc2nc3ccccc3c(=O)n2-c2ccc(C)cc2)cc1,x,x,x,x,-1,x
O=C(/C=C/c1ccc(Br)cc1)N1CCN(c2cccc(C(F)(F)F)c2)CC1,x,x,x,x,4,x
CCOC(=O)c1c(NC(=O)CN2CCOCC2)sc2c1CCCC2,0,0,-1,99*,-2,100*
CC(C)Oc1ccc2ccccc2c1C=O,0.8,0.8,x,21,-2,21
O=C(Cc1cccs1)Nc1cc(SCCO)cc([N+](=O)[O-])c1,x,x,x,x,-3,x
CCn1cc(S(=O)(=O)CC(=O)Nc2ccc(C)cc2)c2ccccc21,0.1,0.7,-4,90*,-1,32
CC1CCCCN1C(=O)Cn1cc(/C=C2/C(=O)Nc3ccccc32)c2ccccc21 (stereo unspecified),0.6,0.4,4,37,-5,58*
COc1ccccc1C1(CC(=O)N2CCCCC2)CCOC(C(C)C)C1 (stereo unspecified),0.5,0.7,-2,50*,-1,34
Cc1ccc(S(=O)(=O)N(CC(O)CN2C(=O)NC(C)(C)C2=O)c2ccccc2)cc1 (stereo unspecified),0.7,0.9,-8,32,-1,14
CN(C)c1nc(SCCOC(=O)c2ccccc2)nc(N(C)C)n1,0,0.4,x,99*,0,62*
COc1cc(NC(=O)Cc2ccc(Cl)cc2)ccc1NC(=O)c1ccco1,0.8,0.6,1,23,3,41
C/C(=N\N=C(/N)SC1CC(=O)N(c2ccccc2)C1=O)c1cccs1 (stereo unspecified),0.7,0.4,x,29,0,56*
Cc1cc(N2CCCCC2)n2ncc(-c3ccccc3)c2n1,1.1,1.5,-42,-10,-2,-46
CC(=O)c1cccc(NS(=O)(=O)c2ccc(N/C=C\C(=O)c3ccc(F)cc3)cc2)c1,0.9,0.7,x,14,-2,29
Cc1ccc(C(=O)Nc2nc(-c3ccccc3)c(-c3ccccc3)o2)cc1,x,x,x,x,1,x
COC(=O)c1sccc1NC(=S)N1CC(C)CC(C)C1 (stereo unspecified),0.2,0.3,19,83*,-2,70*
CCOC(=O)c1cc2c(=O)n3cccc(C)c3nc2n(Cc2ccccc2Cl)c1=N,1,0.9,-37,0,x,13
CCCCn1c(SCC(=O)c2ccc3c(c2)OCCO3)nnc1-c1ccco1,0.5,0.4,-10,48,-1,56*
CCCCc1nc2ccccc2c(=O)n1NC(=O)c1c(O)c2cccc3c2n(c1=O)CCC3,0.9,0.5,-5,8,x,53*
SMILES,CYP2C19 act,CYP2C9 activ,MRP resist rev,CYP2C19 inh,MRP1 act,CYP2C9 inh
O=C(Nc1ccc2c(c1)OCCO2)c1ccc(S(=O)(=O)N2CCCCC2)cc1,0.7,0.3,0,29,0,70*
O=C(N/N=C/c1ccc(Sc2nc3ccccc3[nH]2)o1)c1ccncc1,x,x,x,x,-4,x
CCn1cc(C(=O)N2CCCc3ccccc32)c2cc(OC)c(OC)cc2c1=O,0.4,0.8,-7,56*,-4,21
Cc1cc(N2CCOCC2)n2ncc(-c3ccccc3)c2n1,1.2,0.6,-29,-15,-4,41
O=S(=O)(c1ccc2c(c1)OCCO2)N1CCN(c2cccc(Cl)c2)CC1,0.1,0.4,22,89*,-3,58*
O=C(NCCN1CCOCC1)c1ccc(-c2ccccc2)cc1,1.2,1.1,10,-16,-2,-11
